Reference: PubChem BioAssay
Calls of active or inactive are those of the source.

Tests used:
[1] = tested on: Human papillomavirus type 1a protein E7 (residues 44-93); assay: HPV1a E7 fragment binders on microarrays, primary screen, biochemical, small-molecule microarray, residues 44-93, 635 nm fluorescence (AID 1108); conditions: small-molecule microarray binding, fluorescence 635 nm; higher = more signal;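 further: E7 fragment applied at 1 µg/mL in TBST for 1 h at 4 C; score combines spot fluorescence with its signal to noise ratio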
[2] = modulators of HCV replicon luciferase signal, primary screen, HCV replication inhibitor project, Huh7 cells, luciferase reporter (AID 1109); conditions: 48 h, higher = more signal;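 further: huh7 hepatoma cells harbouring a luciferase neomycin HCV replicon reporter; luciferase luminescence as measure of HCV replicon replication; test concentration not given here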
[3] = target: Left-right determination factor 2 (Homo sapiens) (UniProt O00292); assay: LEFTY2 binders on small-molecule microarrays, primary screen, biochemical, small-molecule microarray, 635 nm fluorescence scan (AID 1110); conditions: LEFTY2 binding, higher = more signal
[4] = target: Calmodulin-1 (Homo sapiens) (UniProt P0DP23); assay: CALM1 binders on microarrays, EGTA buffer, profiling panel, biochemical, small-molecule microarray, Cy5-labelled CALM1 (AID 1111); conditions: Cy5-CALM1 binding fluorescence, higher = more signal;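 further: labelled calmodulin applied in Tris saline Tween buffer holding calcium plus EGTA and DTT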
[5] = target: Calmodulin-1 (Homo sapiens) (UniProt P0DP23); assay: calcium-bound CALM1 binders on microarrays, profiling panel, artefact control for SMM control-protein annotation, biochemical, small-molecule microarray, Cy5-labelled CALM1, plus calcium (AID 1112); conditions: Cy5-CALM1 binding fluorescence, higher = more signal;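 further: score merges spot fluorescence with signal to noise from triplicate slides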
[6] = small-molecule microarray binders of probe aWnt5a, primary screen, biochemical, biotinylated probe, 635/667 nm fluorescence (AID 1113); conditions: higher = more signal;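 further: score merges 667 nm fluorescence intensity with signal-to-noise per printed feature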
[7] = small-molecule microarray binders of probe aShh, primary screen, biochemical, biotinylated probe, 635/667 nm fluorescence (AID 1114); conditions: higher = more signal;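 further: probe is biotin-labelled aShh protein from a stem cell growth factor screen; measures binding of labelled protein to compounds printed on the slide; score merges feature fluorescence at 667 nm with signal-to-noise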
[8] = small-molecule microarray binders of probe aNog, primary screen, biochemical, biotinylated probe, 635/667 nm fluorescence (AID 1115); conditions: higher = more signal;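 further: probe is biotinylated aNog protein used at 0.15 µg/mL for 1 h at 4 C; z-score combines 667 nm fluorescence of each spot with its signal to noise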
[9] = target: Torsin-1A-interacting protein 1 (Homo sapiens) (UniProt Q5JTV8); assay: LAP1 binders from COS7 cell lysate, primary screen, small-molecule microarray, 635/667 nm fluorescence (AID 1116); conditions: COS7-hLAP1 lysate binding, 635 nm fluorescence, higher = more signal
[10] = target: Alpha-bungarotoxin (Bungarus multicinctus) (UniProt P60615); assay: alpha-bungarotoxin binders on microarray, profiling panel, artefact control for SMM control protein annotation, biochemical, small-molecule microarray, Alexa647 label, 635/667 nm fluorescence (AID 1117); conditions: alpha-BTX-A647 binding fluorescence, higher = more signal
Albumin (Bos taurus) = Albumin (Bos taurus) (UniProt P02769); assay: bovine serum albumin binders on microarray, profiling panel, artefact control for SMM control protein annotation, biochemical, small-molecule microarray, Alexa647 label, 635/667 nm fluorescence (AID 1118); conditions: BSA-A647 binding, fluorescence 635 nm, higher = more signal;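 further: score merges 667 nm emission intensity and signal-to-noise per printed compound spot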
[11] = small-molecule microarray binders of probe aXIP, primary screen, biochemical, NeuroSMM set, 635/667 nm fluorescence (AID 1119); conditions: higher = more signal, called active from +8 up or from −8 down;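 further: probe is the protein aXip251-270 applied at 1 µg/mL to compound-printed slides; binding of probe to printed compounds measured as 667 nm fluorescence plus signal to noise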
[12] = small-molecule binders of probe aNOTCH3, primary screen, biochemical, small-molecule microarray, 635/667 nm fluorescence (AID 1120); conditions: higher = more signal;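 further: probe is a biotin-tagged antibody raised against NOTCH3 rather than NOTCH3 protein; score merges spot fluorescence near 667 nm with spot signal to noise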
[13] = small-molecule binders of probe aNOTCH2, primary screen, biochemical, small-molecule microarray, 635/667 nm fluorescence (AID 1121); conditions: higher = more signal;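 further: score merges feature fluorescence read at 667 nm with its signal to noise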
[14] = target: Carbonic anhydrase 2 (Homo sapiens) (UniProt P00918); assay: CAII small-molecule binders, profiling panel, biochemical, small-molecule microarray, Alexa647-labelled CAII (AID 1122); conditions: CAII-A647 binding fluorescence, higher = more signal
[15] = COS7 lysate on small-molecule microarray, probe aHis, 635 nm (AID 1123); conditions: COS7 cell lysate, fluorescence, higher = more signal;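 further: z-score combines 667nm fluorescence intensity with signal-to-noise per printed compound spot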
[16] = compound binding in COS7 lysate, probe aLAP1, primary screen, cell lysate, small-molecule microarray (AID 1124); conditions: probe aLAP1, fluorescence, higher = more signal;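 further: lysate comes from COS7 cells expressing LAP1 and is applied at 0.3 µg/mL; score merges spot fluorescence near 667 nm with signal-to-noise over triplicate slides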
Sam68 (KHDRBS1) = assay: Sam68 small-molecule binders, primary screen, biochemical, small-molecule microarray, 635 nm fluorescence (AID 1125); conditions: small-molecule microarray binding, higher = more signal;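 further: score merges 667 nm channel intensity with signal to noise over triplicate slides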
[17] = tested on: Chordin-like protein 2 (CHRDL2); assay: CHRDL2 small-molecule binders, primary screen, biochemical, small-molecule microarray, 635 nm fluorescence (AID 1126); conditions: small-molecule microarray binding, fluorescence 635 nm; higher = more signal;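 further: printed compound slides probed with Chrdl2 protein at 4 µg/mL for 1 h at 4 C; score merges 667 nm emission intensity with signal to noise over three replicate slides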
[18] = target: Concanavalin-A (Canavalia ensiformis) (UniProt P02866); assay: ConA small-molecule binders, primary screen, artefact control for SMM control protein annotation, biochemical, small-molecule microarray, Alexa647 label, 635 nm (AID 1127); conditions: ConA-A647 binding fluorescence, higher = more signal;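 further: z combines 667 nm emission intensity with signal-to-noise across three replicate slides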
Chain of Concanavalin-A (Canavalia ensiformis) (P02866 whole entry, looked up): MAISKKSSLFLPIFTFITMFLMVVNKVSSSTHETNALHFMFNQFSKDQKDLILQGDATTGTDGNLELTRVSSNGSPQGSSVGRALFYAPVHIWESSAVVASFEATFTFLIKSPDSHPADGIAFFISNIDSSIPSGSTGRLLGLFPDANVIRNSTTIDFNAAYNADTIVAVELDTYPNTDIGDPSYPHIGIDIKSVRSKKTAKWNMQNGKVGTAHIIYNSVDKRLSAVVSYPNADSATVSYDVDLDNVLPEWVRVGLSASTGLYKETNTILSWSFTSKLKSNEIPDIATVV

Chain of Left-right determination factor 2 (Homo sapiens) (O00292 whole entry, looked up): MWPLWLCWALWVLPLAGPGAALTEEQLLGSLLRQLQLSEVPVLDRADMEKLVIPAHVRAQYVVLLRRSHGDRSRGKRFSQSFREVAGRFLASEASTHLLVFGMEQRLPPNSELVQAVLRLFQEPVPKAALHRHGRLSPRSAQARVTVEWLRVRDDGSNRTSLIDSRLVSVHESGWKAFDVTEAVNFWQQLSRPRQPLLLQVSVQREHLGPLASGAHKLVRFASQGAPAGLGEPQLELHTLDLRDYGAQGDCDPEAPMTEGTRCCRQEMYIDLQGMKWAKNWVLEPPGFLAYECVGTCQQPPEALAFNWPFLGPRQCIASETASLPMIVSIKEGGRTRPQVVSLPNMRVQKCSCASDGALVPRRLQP
Chain of Torsin-1A-interacting protein 1 (Homo sapiens) (Q5JTV8 whole entry, looked up): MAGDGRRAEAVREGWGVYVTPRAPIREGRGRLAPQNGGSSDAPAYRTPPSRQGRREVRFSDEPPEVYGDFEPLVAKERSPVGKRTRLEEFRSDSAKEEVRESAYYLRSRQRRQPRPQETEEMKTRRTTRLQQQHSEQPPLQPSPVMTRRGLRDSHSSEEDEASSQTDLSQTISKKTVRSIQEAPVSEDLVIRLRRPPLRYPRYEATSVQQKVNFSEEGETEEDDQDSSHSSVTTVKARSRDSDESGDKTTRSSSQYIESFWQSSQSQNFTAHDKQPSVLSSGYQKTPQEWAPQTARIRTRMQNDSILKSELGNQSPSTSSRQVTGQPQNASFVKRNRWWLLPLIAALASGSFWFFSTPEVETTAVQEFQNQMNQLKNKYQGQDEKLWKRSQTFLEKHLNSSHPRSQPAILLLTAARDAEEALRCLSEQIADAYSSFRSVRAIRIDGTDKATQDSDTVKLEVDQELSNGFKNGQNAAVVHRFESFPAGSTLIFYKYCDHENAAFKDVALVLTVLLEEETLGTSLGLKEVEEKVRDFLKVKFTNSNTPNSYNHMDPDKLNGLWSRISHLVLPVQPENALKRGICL
Chain of Alpha-bungarotoxin (Bungarus multicinctus) (P60615 whole entry, looked up): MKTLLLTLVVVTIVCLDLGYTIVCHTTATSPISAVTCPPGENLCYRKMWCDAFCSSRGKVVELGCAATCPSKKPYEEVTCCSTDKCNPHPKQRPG
Chain of Albumin (Bos taurus) (P02769 whole entry, looked up): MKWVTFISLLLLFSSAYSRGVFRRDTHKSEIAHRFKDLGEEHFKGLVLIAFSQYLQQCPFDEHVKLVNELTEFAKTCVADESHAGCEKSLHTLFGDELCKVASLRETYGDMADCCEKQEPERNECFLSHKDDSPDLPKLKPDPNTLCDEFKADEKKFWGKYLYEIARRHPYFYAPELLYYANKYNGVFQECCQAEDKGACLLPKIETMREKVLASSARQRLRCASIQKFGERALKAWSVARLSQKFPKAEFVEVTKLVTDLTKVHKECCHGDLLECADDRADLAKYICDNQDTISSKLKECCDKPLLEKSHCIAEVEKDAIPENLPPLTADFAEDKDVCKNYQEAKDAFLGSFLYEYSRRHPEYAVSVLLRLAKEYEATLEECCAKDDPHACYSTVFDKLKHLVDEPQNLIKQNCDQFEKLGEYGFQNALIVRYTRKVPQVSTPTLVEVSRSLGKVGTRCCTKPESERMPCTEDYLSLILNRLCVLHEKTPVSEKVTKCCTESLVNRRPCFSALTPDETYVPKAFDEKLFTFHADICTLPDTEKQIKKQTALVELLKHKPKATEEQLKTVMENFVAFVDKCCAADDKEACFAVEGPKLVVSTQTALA

SMILES | composite z-score [1] | z-score [2] | composite z-score [3] | composite z-score [4] | composite z-score [5] | composite z-score [6] | composite z-score [7] | composite z-score [8] | composite z-score [9] | composite z-score [10] | composite z-score (Albumin (Bos taurus)) | composite Z-score [11] | composite z-score [12] | composite z-score [13] | composite z-score [14] | composite z-score [15] | composite z-score [16] | composite z-score (Sam68 (KHDRBS1)) | composite z-score [17] | composite z-score [18]
COC(=O)[C@@]1(Cc2ccccc2)[C@H]2c3cc(C(=O)N(C)C)n(Cc4ccc(S(C)(=O)=O)cc4)c3C[C@H]2CN1C(=O)c1ccccc1 | -1.1 | -0.912 | -0.115 | 1.69 | 1.11 | 0.0613 | 0.954 | 0.35 | 1.29 | 0.548 | 1.13 | -0.368 (inactive) | 0.364 | 0.199 | 0.647 | 2.9 | 0.722 | 0.296 | -0.755 | 1.08
COC(=O)C(CC#Cc1ccc2c(c1)[C@]1(C(=O)N2)[C@H](c2ccc(OCCO)cc2)N2[C@H](c3ccccc3)[C@H](c3ccccc3)OC(=O)[C@H]2[C@@H]1C(=O)N1CCCCCCC1)C(=O)OC | 1.32 | -0.851 | 1.62 | 2.73 | 1.29 | 1.25 | 2.81 | 2.33 | 4.91 | 2.62 | 0.576 | 4.71 (inactive) | 1.75 | 0.967 | 0.933 | 3.5 | 1.65 | 1.3 | 1.52 | 1.21
O=C1OCCC=C[C@H]2OC34C=CCN(c5ccc6ccccc6c5)C(=O)[C@H]3N(CCO)C(=O)[C@@H]4C12 (stereo not given in full) | -0.988 | -0.07 | -0.277 | -0.237 | -0.419 | -0.219 | -0.383 | -0.453 | 0.468 | 0.0797 | -0.594 | 0.465 (inactive) | -0.571 | -0.445 | 0.368 | -0.237 | -0.162 | -0.362 | -0.976 | -0.403
CCCC=C(CCC)[C@@H](NC(=O)c1ccc(C(F)(F)F)cc1)c1ccc(C(F)(F)F)cc1 | 1.36 | -1.5 | -0.203 | 1.72 | 1.09 | 0.253 | 0.778 | 1.78 | 0.926 | 0.942 | 1.01 | -0.523 (inactive) | 0.326 | 0.105 | 0.205 | 2.94 | -0.0554 | 1.31 | -0.748 | 1.07
CC1CC/C=C\[C@H]2OC34C=CCN(Cc5ccccc5)C(=O)[C@H]3N(CCCCCCO)C(=O)[C@@H]4C2C(=O)O1 (stereo not given in full) | -0.504 | -0.117 | -1.26 | 0.284 | 0.636 | -0.12 | -0.0146 | -0.0007 | 2.32 | -1.2 | 0.434 | -0.213 (inactive) | -0.383 | -0.133 | 0.895 | 0.42 | 0.718 | -0.957 | -0.993 | -1.45
CCCNC(=O)[C@@]1(c2ccc([N+](=O)[O-])cc2)CC(=O)N(C(C)C)[C@@H]1c1ccc(CO)cc1 | -0.603 | 0.0828 | -0.649 | -0.168 | 0.263 | -0.18 | -0.138 | -0.326 | -0.824 | -0.276 | 0.667 | -0.0527 (inactive) | -0.344 | -0.0876 | 0.801 | 1.7 | 0.188 | -0.626 | -1.54 | -0.536
COC(=O)[C@@]1(Cc2ccccc2)[C@H]2c3cc(C(=O)N4CCCC4)n(Cc4ccc(OC)c(OC)c4)c3C[C@H]2CN1C(=O)c1ccccc1 | 1.44 | -2.27 | -0.737 | 1.39 | 0.852 | 0.421 | 0.853 | 1.85 | 1.38 | 0.315 | 0.909 | 0.651 (inactive) | 1.11 | 0.204 | 0.853 | 3.22 | 0.382 | 1.04 | -1.05 | 0.827
COc1ccc([Si](C)(C)[C@@H]2[C@@H](CC(=O)N3CCC[C@H]3CO)O[C@]3(C(=O)N(Cc4cccc(N5CCCCC5=O)c4)c4ccccc43)[C@H]2C)cc1 | 0.845 | -2.57 | 0.415 | 0.336 | 0.0654 | -0.148 | 0.0723 | 0.21 | 0.191 | 1.22 | -0.101 | 1.39 (inactive) | -0.0098 | -0.127 | 0.583 | 1.97 | 0.433 | 1.07 | 0.781 | 1.11
O=C(N1CCOCC1)[C@@]1(Cc2ccccc2)COC(c2ccc(OCCCO)cc2)=N1 | 1.44 | -1.95 | -0.571 | 1.16 | 0.83 | -0.0161 | -0.288 | -0.221 | 1.38 | 2.35 | 1 | -0.0252 (inactive) | 0.14 | 0.245 | 0.769 | 2.7 | 0.872 | 1.19 | -0.354 | 0.578
CCOC(=O)C1=CC[C@@H](c2ccc(OC)cc2)N(S(=O)(=O)c2ccc(C)cc2)[C@H]1c1ccc(C)cc1 | 1.33 | -0.12 | -0.0746 | 0.783 | 0.894 | 0.0509 | 0.216 | -0.201 | 0.467 | 0.611 | 0.446 | 0.477 (inactive) | 0.0203 | -0.084 | 0.222 | 1.99 | 0.423 | 1.34 | -0.554 | 0.669
